S1P2 blocker = antagonists of human S1P2 receptor. cell-based S1P2 antagonist assay, inhibition at 5 uM. inhibition, % at 5 µM. O95136. actives 0.21% (n = 97,000). AID 736; in the data active = inhibition above about 45%;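 note: CRE beta-lactamase reporter cells expressing human S1P2 stimulated with S1P; 0% = agonist at EC80 alone and 100% = agonist plus reference antagonist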
Target sequence (O95136 whole entry, looked up): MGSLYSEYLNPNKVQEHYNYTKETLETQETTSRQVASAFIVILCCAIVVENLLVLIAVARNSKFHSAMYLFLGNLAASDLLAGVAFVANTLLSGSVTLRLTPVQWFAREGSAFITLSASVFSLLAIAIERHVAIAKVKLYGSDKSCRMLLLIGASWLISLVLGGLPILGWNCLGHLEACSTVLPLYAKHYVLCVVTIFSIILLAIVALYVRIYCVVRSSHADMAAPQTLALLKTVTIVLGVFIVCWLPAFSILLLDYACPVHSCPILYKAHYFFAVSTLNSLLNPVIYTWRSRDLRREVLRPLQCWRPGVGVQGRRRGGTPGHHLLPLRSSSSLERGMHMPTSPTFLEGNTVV
S1P2 ag = activates the human S1P2 receptor. O95136. S1P2-expressing cell line, agonist reporter read-out. activation, % at 4.5 µM. actives 0.46% (n = 97,000); in the data active = activation above about 16%;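 note: 0% = vehicle low control and 100% = maximal reference agonist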
GALR2 ag = agonists of human galanin receptor 2 (GALR2); GALR2-expressing cells, agonist activation read-out; O43603; actives 0.48% (n = 140,000); activation, % (test concentration not listed); in the data active = activation above about 5%, passing the limit was not always enough;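 note: 0% = vehicle buffer wells and 100% = reference agonist at full effect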
GALR2 blocker = antagonists of human galanin receptor 2 (GALR2); O43603; GALR2-expressing cells, antagonist mode; inhibition, % at 4 µM; actives 0.39% (n = 140,000); AID 828; in the data active = inhibition above about 27%;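 note: cells stimulated with galanin 1-16 at roughly its EC80; 0% = agonist challenge control and 100% = basal control without agonist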
Active calls of the source: *; nt = no result shown. Only some compounds are listed: those with a hit (about 1.2% of all), similar ones and a draw of the others.

SMILES	S1P2 blocker	S1P2 ag	GALR2 ag	GALR2 blocker
COc1ccc(C2=Nn3c(nnc3C3CCCCC3)SC2)cc1OC	-88.4	36.4*	1.9	-13.1
CCCCCCNc1cc2n(c(=O)n1)CCc1cc(OC)c(OC)cc1-2	-47.7	30.3*	-0.8	-9.5
c1ccc2c(c1)[nH]c1nc(SCCN3CCOCC3)nnc12	2.1	-1.4	-1.8	8.0
COc1ccc(Cn2c(-c3ccco3)nc3oc4cc(OC)ccc4c(=O)c3c2=O)cc1	12.6	78.6*	1.6	-4.7
COc1ccc(OC)c2sc(NC(=O)c3ccc(Cl)s3)nc12	4.9	-11.0	-1.5	-15.7
CCCCOc1ccccc1C1C(C(=O)OC)=CN(CC)C=C1C(=O)OC	-47.2	24.0*	15.7*	-6.7
COc1ccc(CNC(=O)C2=C(C)C(=O)OC23CCC(C)CC3)cc1 (centres undefined)	-8.9	-1.1	-3.0	-3.5
N#Cc1ccc(-c2cccnc2)nc1SCC(=O)Nc1sc2c(c1C#N)CCC2	nt	nt	6.9*	8.5
COC(=O)C1=CN(C)C=C(C(=O)OC)C1c1ccccc1Cl	-24.4	22.9*	16.0*	-9.8
CCNc1cc2n(c(=O)n1)CCc1cc(OC)c(OC)cc1-2	-28.1	9.0	-1.9	-4.8
COc1cc2c(cc1OC)-c1cc(NC3CC3)nc(=O)n1CC2	-19.5	14.9	-0.7	-8.3
CCC(SC1=N/C(=C/c2ccccc2OC)C(=O)N1c1ccccc1)C(=O)Nc1cc(C)on1 (centres undefined)	-9.2	-6.0	0.8	6.7
COC(=O)C1=C(C)N(C)C(C)=C(C(=O)OC)C1c1ccsc1	12.4	-3.6	-0.8	0.2
O=C(CN1CCCCC1)Nc1cccc(Cl)c1Cl	-24.5	-0.9	2.1	-6.6
COc1ccc(C2CC(c3c(O)cc(C)oc3=O)=NCCS2)c(OC)c1 (centres undefined)	nt	nt	0.4	27.7*
O=C(Nc1ccccc1C(=O)NCc1cccnc1)c1ccc(Cl)cc1Cl	nt	nt	-1.6	8.3
CCOC(=O)N1CCN(C(=O)CSCC(=O)Nc2nc(-c3ccc(-c4ccccc4)cc3)cs2)CC1	86.8*	-6.1	0.5	7.0
COc1cc2c(cc1OC)-c1cc(NC3CCCCC3)nc(=O)n1CC2	-32.3	33.1*	-0.7	5.4
COc1cc(-c2cc(-c3ccccc3)nc(SCC(=O)Nc3nccs3)c2C#N)cc(OC)c1OC	-23.1	30.9*	-1.0	-3.2
COc1ccc(C2=Nn3c(nnc3-c3ccccc3)SC2)cc1OC	-36.7	27.2*	3.8	-7.3
Cc1cccc(NC(=O)C2CC(=O)n3cnnc3S2)c1 (centres undefined)	7.6	-1.8	-1.6	2.7
COc1ccc(/C=C/C(=O)NCCCc2ccccc2)cc1OC	nt	nt	0.8	9.7
CCN(CC)C(=O)Cn1cnc2sc(C(=O)Nc3cc(OC)c(OC)c(OC)c3)c(C)c2c1=O	-19.0	-4.7	-0.2	-10.2
C=CCn1c(-c2ccc(OC)cc2)nc2nc3ccccc3nc21	-15.4	-1.4	-2.2	-4.5
COc1ccc(CNC(=O)CSc2nc(-c3ccccc3)cc(-c3cccs3)c2C#N)cc1	-18.6	-0.9	-1.8	-14.4
SMILES	S1P2 blocker	S1P2 ag	GALR2 ag	GALR2 blocker
Cc1ccc(-c2csc3ncnc(Sc4nnc(CN5CCCCCC5=O)o4)c23)cc1	51.6*	-9.8	6.8	27.0*
CC(C)C(NC(=O)COc1ccc2ccccc2c1)C(=O)N/N=C/C=C/c1ccccc1 (centres undefined)	-8.8	-4.9	-3.7	5.6
Cn1c(-c2ccccc2)c[n+]2c1-c1ccccc1C2	nt	nt	-0.4	-5.0
C=CCN(c1cccc(C(F)(F)F)c1)S(=O)(=O)c1cccc(C(=O)OCC(=O)Nc2ccccc2)c1	nt	nt	-0.7	0.1
Cc1cccc(NC(=O)Nc2cccc(C#N)c2)n1	nt	nt	-0.4	18.1
CCOc1ccc(C2C(C(=O)OC)=CN(CCOC)C=C2C(=O)OC)cc1	nt	nt	3.7	4.5
COC(=O)C1=CN(CCCN2CCCC2=O)C=C(C(=O)OC)C1c1ccccc1C(F)(F)F	-11.2	20.0*	19.6*	-3.6
CCN(C(=O)CSc1nnc2c3ccccc3n(CC)c2n1)C1CCS(=O)(=O)C1 (centres undefined)	nt	nt	-0.2	-3.3
CCOCCSc1nc2c(c(-c3cccs3)c1C#N)CC/C2=C/c1cccs1	nt	nt	5.1*	-2.9
COC(=O)c1ccc(NC(=O)c2sc3nc(-c4ccccc4)cn3c2C)cc1	46.9*	-5.9	-2.9	12.1
O=C(O)C1CC=CCC1C(=O)N1CCN(c2nc(-c3ccccc3)c3ccccc3n2)CC1 (centres undefined)	-16.2	21.1*	9.1	23.2
Cc1ccc2nc(-c3ccc(NS(=O)(=O)c4ccc(F)c(F)c4)cc3)sc2c1	nt	nt	2.3	4.9
COc1cc(C(=O)NCc2ccccc2)cc(Br)c1OC	nt	nt	0.2	5.5
COC(=O)c1ccc(CSc2nc3sc4c(c3c(=O)n2C)CCCC4)o1	nt	nt	-1.5	-4.2
Brc1ccc2[nH]c3nc(SCCN4CCOCC4)nnc3c2c1	-22.8	16.2*	-0.5	5.2
CC(C)(C)C1CCc2c(sc(NC(=O)c3cccs3)c2C(=O)N2CCCCC2)C1 (centres undefined)	2.6	-1.8	-0.5	-6.7
CCCCc1ccc(NC(=O)COc2ccc(C(=O)Nc3ccccc3C)cc2)cc1	nt	nt	5.8*	10.2
COc1cc(/C=C/C(=O)NC(C)C)ccc1OCc1ccccc1	nt	nt	7.5*	3.5
O=C(NCC1(c2ccccc2)CCCC1)C(=O)N1CCOCC1	-13.7	75.0*	-1.3	12.0
COC(=O)C1=CN(C(C)C)C=C(C(=O)OC)C1c1cc(Br)c(OC)c(OC)c1	-24.2	17.7*	21.8*	3.4
O=[N+]([O-])c1ccc(O)c(/C=N/Nc2ccccn2)c1	nt	nt	6.2*	19.5
N#C/C(=C\c1c(N2CCC(C(N)=O)CC2)nc2ccccn2c1=O)C(=O)NCc1ccco1	nt	nt	-0.3	2.4
Cc1ccc2cc(CCNC(=O)Cc3cccs3)c(=O)[nH]c2c1	nt	nt	-1.8	7.8
O=C1CC(c2cc([N+](=O)[O-])ccc2Cl)c2c(ccc3ccccc23)N1 (centres undefined)	nt	nt	0.0	13.1
CCOC(=O)N1CCC(NC(=O)C2CCCN(Cc3nc(-c4cccc(Cl)c4)oc3C)C2)CC1 (centres undefined)	60.7*	-2.4	-1.2	24.7
SMILES	S1P2 blocker	S1P2 ag	GALR2 ag	GALR2 blocker
COc1ccc(C(=O)C(CN2CCOCC2)c2ccccc2)cc1F (centres undefined)	7.1	-4.6	-0.6	32.9*
CCOC(=O)c1c(NC(=O)c2cccc(N3C(=O)CCC3=O)c2)sc(C)c1C	-10.3	16.1*	-2.2	3.1
CC(C)Cn1c(N)c(C(=O)COC(=O)CC23CC4CC(CC(C4)C2)C3)c(=O)n(C)c1=O	59.4*	-2.3	-2.0	24.9
CCc1ccc(CN(C)CC(=O)Nc2sccc2C#N)cc1	nt	nt	-0.9	1.8
CCOc1ccccc1NC(=S)N1CCC(NC(=O)NC23CC4CC(CC(C4)C2)C3)CC1	31.1	-5.1	-0.9	-12.2
C/C(=N/NC(=O)c1ccncc1)c1cc2ccc(O)cc2oc1=O	nt	nt	7.5*	-24.1
O=C(O)CCC(=O)NNC(=O)c1ccc(Br)cc1	nt	nt	-0.2	0.3
O=C(CSc1nc2c([nH]c3ccccc32)c(=O)n1-c1ccccc1)N1CCOCC1	nt	nt	-1.6	2.4
CCC(C)NC(=O)C1CCN(c2nc(C)cc(C)n2)CC1 (centres undefined)	15.0	-6.3	-1.0	-11.9
COc1ccc(C2=NOC(C(=O)Nc3ccc(C(C)=O)cc3)C2)cc1OC (centres undefined)	15.0	-4.9	-1.2	11.4

Source: PubChem (The Scripps Research Institute Molecular Screening Center)
